Hits are enriched below; roughly 19% of the tested compounds scored in any of these assays.
IL-1B inflam inh – qHTS for Inhibitors of Inflammasome Signaling: IL-1-beta AlphaLISA Primary Screen; activity change, % at 57.5 µM; THP-1 LPS/ATP IL-1B secretion, AlphaLISA, 16 h; active compounds read low; 360,000 tested, 4.7% active; in the data active means activity change below about -50%; inconclusive means mostly about -30% to -49%
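Secreted IL-1B measured by AlphaLISA bead assay after 16 h compound exposure of THP-1 cells; compounds (final up to 57.5 uM) added 1 h before LPS (250 ng/mL) and ATP (1.25 mM) stimulation; lower signal means less secretion.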
HT1080 IDH1KD tx – qHTS for induction of synthetic lethality in tumor cells producing 2HG: qHTS for the HT-1080-IDH1KD cell line | HT-1080 IDH1 knockdown viability, ATP luminescence, 48 h | Potency, µM (titrated, usually from 46.1 µM), for the others: top-dose activity, negative = toxicity, actives largely listed as cytotoxic | 360,000 tested, 2% active;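 further: potency means the concentration at half of the fitted maximal effect; 0% = DMSO wells and -100% = cell-free medium wells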
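Knockdown cells (IDH1KD HT-1080) received compounds 2 h after plating at 750 cells/well and were kept 48 h at 37 °C in 5% FBS RPMI. A CellTiter-Glo luminescence read gave % activity for curve fitting.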
HT1080NT lethal – qHTS for induction of synthetic lethality in tumor cells producing 2HG: qHTS for the HT-1080-NT fibrosarcoma cell line | AID 686970, 2013 | HT-1080-NT fibrosarcoma viability, CellTiter-Glo ATP luminescence, 48 h | Potency, µM (doses to about 46.1 µM), for the others: at the highest dose activity, negative = less viability, most hits filed as cytotoxic | 360,000 tested, 1.6% active;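 further: NT is the 2HG producing partner of a matched IDH1 knockdown line; potency means the concentration at half of the fitted maximal effect; 0% = DMSO-treated cells and -100% = media-only wells without cells; nearly all actives have a fitted effect of over 55% in size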
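HT-1080-NT fibrosarcoma cells (2HG-overproducing), 750 cells/well in RPMI with 5% FBS, dosed after 2 h and incubated 48 h at 37C. CellTiter-Glo luminescence normalized to DMSO and no-cell wells; concentration-response curves fitted and classed.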
DT40 TDP1 no CPT – qHTS for Inhibitors of human tyrosyl-DNA phosphodiesterase 1 (TDP1): qHTS in cells in absence of CPT. DT40 Tdp1-/- hTDP1 cells, no CPT, ATP luminescence, 48 h. Potency, µM (series often up to 46.2 µM), for the others: top-dose activity change, negative = growth inhibition, hits mostly inhibitors. 420,000 tested, 15% active; further: potency means the concentration at half of the fitted maximal effect; nearly all actives have a fitted effect of over 55% in size
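Camptothecin absent (DMSO only). Human TDP1-complemented DT40 knockout cells, 400 cells/well, 37 °C for minimum 48 hr; ATP measured via CellTiter-Glo, 30 min dark incubation, luminescence.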
DT40 TDP1 CPT – qHTS for Inhibitors of human tyrosyl-DNA phosphodiesterase 1 (TDP1): qHTS in cells in presence of CPT. chicken DT40 Tdp1-/-;hTDP1 cells + 20 nM CPT, ATP luminescence, 48 h. Potency, µM (series often up to 46.2 µM), for the others: top-dose activity change, negative = growth inhibition, actives largely listed as inhibitors. 420,000 tested, 12% active. AID 686979, 2013; further: potency means the concentration at half of the fitted maximal effect; nearly all actives have a fitted effect of over 55% in size
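Chicken DT40 Tdp1-/- cells stably complemented with human TDP1 were seeded at 400 cells/well in medium containing 20 nM camptothecin, exposed to pin-transferred compounds, and grown at 37 °C for at least 48 hr. Viability was read as ATP luminescence.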
The depositor's hits bear a star. Unless noted, the call rests on the fitted dose curve; in most records, active means well fitted curve in the direction sought with a large enough effect; inconclusive means small, poorly fitted or top-dose-only effect, or another doubt; inactive means no such curve, though single readings can be large; an effect the other way counts as inactive or inconclusive. Unless noted, on the % scale 0 is the no-effect control and ±100 the full control effect.

How did CC1(C(=O)NS(=O)(=O)C2CC2)CCCN(C(=O)c2ccc(F)c(Cl)c2)C1 (configuration not stated) do in these assays?
IL-1B inflam inh: 16; HT1080 IDH1KD tx: 7%; HT1080NT lethal: inconclusive; DT40 TDP1 no CPT: 5.2µM*; DT40 TDP1 CPT: 5.8µM*

How did CN1CCN(c2ncc3nc(CCc4ccccc4)c(=O)n(Cc4ccc(F)cc4)c3n2)CC1 do in these assays?
DT40 TDP1 no CPT: 15µM*; DT40 TDP1 CPT: inconclusive

Results for CC(C)N(Cc1ccccc1)C(=O)c1cc2ccc3cccnc3c2[nH]1 ?
DT40 TDP1 no CPT: 18µM*; DT40 TDP1 CPT: 16µM*

What do the screens show for `O=c1oc2c(CN3CCOCC3)c(O)ccc2c2c1CCC2`?
IL-1B inflam inh: 1; HT1080 IDH1KD tx: -5%; HT1080NT lethal: -3%; DT40 TDP1 no CPT: -3%; DT40 TDP1 CPT: -2%

What do the screens show for `CC(C)(C)OC(=O)N1CCC(c2c(C(=O)NC3CC3)cnn2-c2ccc(Cl)cc2)CC1`?
IL-1B inflam inh: 16; HT1080 IDH1KD tx: -4%; HT1080NT lethal: 5%; DT40 TDP1 no CPT: -16%; DT40 TDP1 CPT: inconclusive

Results for O=C(Nc1ccc(Cl)cc1)C1=Cc2ccccc2OC1 ?
IL-1B inflam inh: -27; HT1080 IDH1KD tx: inconclusive; HT1080NT lethal: -12%; DT40 TDP1 no CPT: 23µM*; DT40 TDP1 CPT: inconclusive

What do the screens show for `COc1cccc(N2CCN(C(=O)c3ccc(Cl)c(S(=O)(=O)N4CCCCCC4)c3)CC2)c1`?
IL-1B inflam inh: 16; HT1080 IDH1KD tx: 2%; HT1080NT lethal: 7%; DT40 TDP1 no CPT: -19%; DT40 TDP1 CPT: -8%

How did CCC(=O)Nc1cccc(NC(=O)c2ccccc2Cl)c1 do in these assays?
IL-1B inflam inh: -18; HT1080 IDH1KD tx: 4%; HT1080NT lethal: 11%; DT40 TDP1 no CPT: 6%; DT40 TDP1 CPT: 7%

Results for COC(=O)CCN(Cc1cc(OC)ccc1OC)S(=O)(=O)c1ccccc1Br ?
IL-1B inflam inh: 0; HT1080 IDH1KD tx: 5%; HT1080NT lethal: 18%; DT40 TDP1 no CPT: inconclusive; DT40 TDP1 CPT: -1%

Results for COc1ccc(N(C(=O)c2snc(C(N)=O)c2N)C(C(=O)NCC2CCCO2)c2ccc(C)o2)cc1OC (configuration not stated) ?
IL-1B inflam inh: 5; HT1080 IDH1KD tx: 6%; HT1080NT lethal: -1%; DT40 TDP1 no CPT: 18µM*; DT40 TDP1 CPT: inconclusive

How did Cn1ncn2c(=O)c3c(nc12)-c1ccccc1CC31CCCC1 do in these assays?
IL-1B inflam inh: 63; HT1080 IDH1KD tx: -3%; HT1080NT lethal: 1%; DT40 TDP1 no CPT: inconclusive; DT40 TDP1 CPT: inconclusive

How did Cc1[nH]c2ccccc2c1C(c1ccncc1)N1CCN(c2ccccn2)CC1 (configuration not stated) do in these assays?
IL-1B inflam inh: 48; HT1080 IDH1KD tx: -18%; HT1080NT lethal: -8%; DT40 TDP1 no CPT: inconclusive; DT40 TDP1 CPT: inconclusive

How did CCc1nc2ccc(C(=O)NCc3ccc4c(c3)OCO4)cn2c1N(C)Cc1ccc(OC)cc1 do in these assays?
IL-1B inflam inh: -10; HT1080 IDH1KD tx: -17%; HT1080NT lethal: -30%; DT40 TDP1 no CPT: 23µM*; DT40 TDP1 CPT: 18µM*

How did CCOC(=O)C(C(=O)OCC)C(Nc1cccc(Br)c1)c1ccccc1 (configuration not stated) do in these assays?
IL-1B inflam inh: -68*; HT1080 IDH1KD tx: inconclusive; HT1080NT lethal: inconclusive; DT40 TDP1 no CPT: inconclusive; DT40 TDP1 CPT: 15µM*

Results for CCOc1ncccc1C(=O)OCC(=O)c1cccs1 ?
IL-1B inflam inh: 12; HT1080 IDH1KD tx: 5%; HT1080NT lethal: 25%; DT40 TDP1 no CPT: -10%; DT40 TDP1 CPT: -26%

What do the screens show for `Cc1ccccc1Nc1nc(N)c2ccccc2n1`?
IL-1B inflam inh: -96*; HT1080 IDH1KD tx: 16µM*; HT1080NT lethal: inconclusive; DT40 TDP1 no CPT: inconclusive; DT40 TDP1 CPT: inconclusive

Results for c1ccc(Nc2nc(-c3ccccc3)c(-c3ccccc3)s2)cc1 ?
HT1080 IDH1KD tx: inconclusive; HT1080NT lethal: -28%; DT40 TDP1 no CPT: inconclusive; DT40 TDP1 CPT: 28µM*

What do the screens show for `Cc1nc(SCC(=O)N2CCNC2=O)c2ccccc2n1`?
IL-1B inflam inh: -96*; HT1080 IDH1KD tx: inconclusive; HT1080NT lethal: inconclusive; DT40 TDP1 no CPT: inconclusive; DT40 TDP1 CPT: inconclusive

What do the screens show for `CN(C)c1ccc(-c2ccnc3c2CC(C)(C(=O)Nc2ccc4c(c2)OCO4)O3)cc1` (configuration not stated)?
IL-1B inflam inh: 20; HT1080 IDH1KD tx: 0%; HT1080NT lethal: 11%; DT40 TDP1 no CPT: -3%; DT40 TDP1 CPT: -20%

Results for COc1cccc(-c2cc(C(=O)Nc3ccncc3)c3ccccc3n2)c1 ?
IL-1B inflam inh: -11; HT1080 IDH1KD tx: -29%; HT1080NT lethal: -26%; DT40 TDP1 no CPT: 16µM*; DT40 TDP1 CPT: inconclusive

What do the screens show for `c1ccc(CNCCCNCCCCNCCCNCc2ccccc2)cc1`?
IL-1B inflam inh: -110*; HT1080 IDH1KD tx: 5.2µM*; HT1080NT lethal: inconclusive; DT40 TDP1 no CPT: 21µM*; DT40 TDP1 CPT: inconclusive

How did Cc1ccc([N+](=O)[O-])cc1-c1ccc(/C=C(\C#N)c2[nH]nc(N)c2C#N)o1 do in these assays?
IL-1B inflam inh: inconclusive; HT1080 IDH1KD tx: 16µM*; HT1080NT lethal: inconclusive; DT40 TDP1 no CPT: 13µM*; DT40 TDP1 CPT: inconclusive

What do the screens show for `O=C(CCn1c(=O)c2ccccc2n(CC(=O)NC2CCCC2)c1=O)NCCc1ccc(Cl)cc1`?
IL-1B inflam inh: -4; HT1080 IDH1KD tx: 21%; HT1080NT lethal: 22%; DT40 TDP1 no CPT: -17%; DT40 TDP1 CPT: 1%

How did COC(=O)c1c(-c2cccs2)csc1NC(=O)c1ccc(C(C)C)cc1 do in these assays?
DT40 TDP1 no CPT: 15µM*; DT40 TDP1 CPT: inconclusive

Results for CCN1CCN(c2ccc(S(=O)(=O)N3CCCCC3)cc2NC(=O)c2ccc(F)cc2)CC1 ?
IL-1B inflam inh: -9; HT1080 IDH1KD tx: -25%; HT1080NT lethal: -4%; DT40 TDP1 no CPT: 21µM*; DT40 TDP1 CPT: inconclusive

High-throughput results (PubChem BioAssay)
